In one experiment the target is C15orf39. Description: pooled miR-30 sensor sort-seq; sequence = guide strand. As to conditions: shRNA.
With TTGTCCTGACCTTCACTGGTGG, the sensor-assay potency score (higher = more potent) was -0.545.

As to TTCAGCATGCGTGAGGTGCAGC, the sensor-assay potency score (higher = more potent) is -0.396.

TACCGGTAGAGTACAAGGGTGG yielded a sensor-assay potency score (higher = more potent) of -0.811. Same read-out and setting: then TAGAGAGAGAGGTCATCCCGGG, with -0.132; and TTGTCAATGACAGGCATTGGTG, with -1.34; and TACACAGTCGCGCCACTGCAGG, with -1.54. For the sequence TTTGTCCTGACCTTCACTGGTG, the sensor-assay potency score (higher = more potent) is -0.221. The same measure, in the same setting: to TGGTGCTTCTGTGTCTATCTTT belongs -0.327; to TGGAGCTTCTCTTTCCTGCAGC, -0.965.

Take ATAAGGAAAACTCAGTGTCTGG: the sensor-assay potency score (higher = more potent) is -1.35. The same measure, in the same setting: then ATAGAGAGAGAGGTCATCCCGG, with -0.641.

In another experiment the target is C15orf42. The experiment is described as above. As to conditions: shRNA.
TTCATCTTCTGTCTCACTGGAG registered a sensor-assay potency score (higher = more potent) of 0.162.

As for TTCTTGATGAGCTATAGTGGAT, the sensor-assay potency score (higher = more potent) is -1.03. The same measure, in the same setting: then TTCAACATCTTTAAGGAACGGC, with 0.686. Still for that read-out and setting: then TTGATTTACAAGACAATAGGAG, with 0.136. For TTAGTGATCTCTTTGAAGGGGA, the sensor-assay potency score (higher = more potent) worked out at 0.326.

Regarding TTTAGGAACATTTTAACGGTTG, the sensor-assay potency score (higher = more potent) is -0.0807. As to TTTACTCTTACTAACTTCTGAA, the sensor-assay potency score (higher = more potent) stood at 0.249. Consider TACAACATGATTTCTCCTGTGG, for which the sensor-assay potency score (higher = more potent) turned out to be 0.642.

On to TTCAATTTGTCGAAGATTCTGT, for which the sensor-assay potency score (higher = more potent) came out at 0.525. In turn, TTGGTCTGACTTATCTTGCTGG came in with a sensor-assay potency score (higher = more potent) of -0.193.

On to TATACTATCCACAACATCTGAG, for which the sensor-assay potency score (higher = more potent) was found to be 0.285. On the same count and under the same terms, to TAGGTTTAGAACTTCTTAGTGT belongs 0.687.

For the origin of these results see the OligoGym collection.
Note: reference of the scale not given here.
